From PubChem BioAssay (Tox21)
Values joined by “and” are separate entries in the source; they are usually repeats but may differ in a detail not shown here. Equal values may be shown once. Inconclusive results are not listed. Active and inactive are the calls of the source. The call rests on the fitted dose curve; in most records, active means well fitted curve in the direction sought with a large enough effect in the repeat runs; inconclusive means weak or mixed curves; inactive means no such curve, though single readings can be large; an effect the other way counts as inactive or inconclusive.

Experiments:
[1] = qHTS RealTime-Glo MT Cell Viability Assay in HepG2 cells - 40 hour (AID 1224870); further: nearly all actives have a fitted effect of over 50% in size
Outline: (§1)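 Real-time viability: cells seeded at 600 per well together with NanoLuc and cell-permeant prosubstrate, compounds added after 5 h incubation. Luminescence tracked at 0, 8, 16, 24, 32 and 40 h of exposure.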

[2] = qHTS RealTime-Glo MT Cell Viability Assay in HEK293 cells - 16 hour (AID 1224872); further: top concentration of the series differs between compounds; nearly all actives have a fitted effect of over 50% in size
Outline: (§2)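 Cells + reagent dispensed (600 cells/well, HEK293) → 5 h at 37 C/5% CO2 → 23 nL compound in DMSO pinned → 40 h at 37 C → luminescence read at 0, 8, 16, 24, 32, 40 h.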

[3] = qHTS RealTime-Glo MT Cell Viability Assay in HepG2 cells - 8 hour (AID 1224873); further: nearly all actives have a fitted effect of over 55% in size
Outline: as §1

[4] = qHTS RealTime-Glo MT Cell Viability Assay in HEK293 cells - 40 hour (AID 1224874); settings: RealTime-Glo luminescence; max response: hits give low values; further: nearly all actives have a fitted effect of over 50% in size
Outline: (§3)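 600 HEK293 cells per well, dispensed already mixed with RealTime-Glo MT reagents. Compound dosing came 5 h later. The same wells were read for luminescence at 0, 8, 16, 24, 32 and 40 h of exposure at 37 C.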

[5] = A CellTox Green Cytotoxicity Assay to monitor cytotoxicity in HEK293 cells - 24 hour (AID 1224875); further: series mostly up to about 77 µM; nearly all actives have a fitted effect of over 45% in size
Outline: (§4)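 Dead-cell fluorescence measured kinetically: asymmetric cyanine dye, HEK293, 600 cells/well, 5 h settle, 23 nL cpd/DMSO, 37 C, reads 0–40 h every 8 h.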

[6] = A CellTox Green Cytotoxicity Assay to monitor cytotoxicity in HepG2 cells - 16 hour (AID 1224876); further: nearly all actives have a fitted effect of over 45% in size
Outline: (§5)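 First, HepG2 cells (600/well) mixed with reagent were plated; second, after 5 h at 37 C they received compounds via pintool; third, fluorescence was measured at 0 h through 40 h at 8 h intervals.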

[7] = qHTS RealTime-Glo MT Cell Viability Assay in HepG2 cells - 32 hour (AID 1224877); further: nearly all actives have a fitted effect of over 55% in size
Outline: (§6)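 Real-time, nonlytic viability: 600 HepG2 cells/well mixed with NanoLuc enzyme plus prosubstrate; 5 h settle, compound (DMSO) added by pintool; luminescence monitored over 40 h at 37 C.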

[8] = A CellTox Green Cytotoxicity Assay to monitor cytotoxicity in HepG2 cells - 24 hour (AID 1224878); further: nearly all actives have a fitted effect of over 45% in size
Outline: as §5

[9] = A CellTox Green Cytotoxicity Assay to monitor cytotoxicity in HepG2 cells - 40 hour (AID 1224879); further: nearly all actives have a fitted effect of over 40% in size
Outline: as §5

[10] = qHTS RealTime-Glo MT Cell Viability Assay in HEK293 cells - 0 hour (AID 1224880); further: top concentration of the series differs between compounds; nearly all actives have a fitted effect of over 45% in size
Outline: as §3

[11] = A CellTox Green Cytotoxicity Assay to monitor cytotoxicity in HEK293 cells - 32 hour (AID 1224881); further: nearly all actives have a fitted effect of over 40% in size
Outline: as §4

[12] = A CellTox Green Cytotoxicity Assay to monitor cytotoxicity in HepG2 cells - 0 hour (AID 1224882); further: nearly all actives have a fitted effect of over 35% in size
Outline: as §5

[13] = A CellTox Green Cytotoxicity Assay to monitor cytotoxicity in HepG2 cells - 32 hour (AID 1224883); further: nearly all actives have a fitted effect of over 50% in size
Outline: as §5

[14] = A CellTox Green Cytotoxicity Assay to monitor cytotoxicity in HEK293 cells - 8 hour (AID 1224884); further: nearly all actives have a fitted effect of over 35% in size
Outline: as §4

[15] = qHTS RealTime-Glo MT Cell Viability Assay in HepG2 cells - 16 hour (AID 1224885); further: nearly all actives have a fitted effect of over 50% in size
Outline: as §6

[16] = qHTS RealTime-Glo MT Cell Viability Assay in HEK293 cells - 24 hour (AID 1224886)
Outline: as §2

[17] = qHTS RealTime-Glo MT Cell Viability Assay in HEK293 cells - 8 hour (AID 1224887)
Outline: as §3

[18] = A CellTox Green Cytotoxicity Assay to monitor cytotoxicity in HEK293 cells - 16 hour (AID 1224888); further: nearly all actives have a fitted effect of over 35% in size
Outline: as §4

[19] = qHTS RealTime-Glo MT Cell Viability Assay in HepG2 cells - 0 hour (AID 1224889); further: nearly all actives have a fitted effect of over 50% in size
Outline: as §6
On the % scale 0 is the no-effect control and ±100 the full control effect.

O=C(O)c1ccc([N+](=O)[O-])cc1
inactive: Potency [1] | Potency [2] | Potency [3] | max response [4] 2.62% and 0.789% | Potency [5] | Potency [6] | Potency [7] | Potency [8] | Potency [9] | Potency [10] | Potency [11] | Potency [12] | Potency [13] | Potency [14] | Potency [15] | Potency [16] | Potency [17] | Potency [18] | Potency [19]

C=CC(=O)OCCCCCCCC(C)C
inactive: Potency [1] | Potency [2] | Potency [3] | max response [4] 4.58% and 25.2% | Potency [5] | Potency [7] | Potency [8] | Potency [9] | Potency [10] | Potency [11] | Potency [12] | Potency [13] | Potency [14] | Potency [15] | Potency [16] | Potency [17] | Potency [18] | Potency [19]

CC(C)(N=C=O)c1cccc(C(C)(C)N=C=O)c1
inactive: Potency [1] | Potency [2] | Potency [3] | max response [4] 0.966% | Potency [5] | Potency [6] | Potency [7] | Potency [8] | Potency [9] | Potency [10] | Potency [11] | Potency [12] | Potency [13] | Potency [14] | Potency [15] | Potency [16] | Potency [17] | Potency [18] | Potency [19]

NC(=O)/N=N/C(N)=O
inactive: Potency [1] | Potency [2] | Potency [3] | max response [4] 1.69% and 1.16% | Potency [5] | Potency [6] | Potency [7] | Potency [8] | Potency [9] | Potency [10] | Potency [11] | Potency [13] | Potency [14] | Potency [15] | Potency [16] | Potency [17] | Potency [18] | Potency [19]

CCCCC/C=C\C/C=C\CCCCCCCC(=O)OC
inactive: Potency [1] | Potency [2] | Potency [3] | max response [4] 3.92% and -0.83% | Potency [5] | Potency [7] | Potency [8] | Potency [10] | Potency [12] | Potency [13] | Potency [14] | Potency [15] | Potency [16] | Potency [17] | Potency [18]

OC[C@@H](O)[C@@H](O)[C@H](O)[C@@H](O)CO
inactive: Potency [1] | Potency [2] | Potency [3] | max response [4] -13% and 0.936% | Potency [5] | Potency [6] | Potency [7] | Potency [8] | Potency [10] | Potency [11] | Potency [12] | Potency [13] | Potency [14] | Potency [15] | Potency [16] | Potency [17] | Potency [18]

Cc1ccc(N)c(S(=O)(=O)O)c1
inactive: Potency [1] | Potency [2] | Potency [3] | max response [4] -4.11% and 2.65% | Potency [5] | Potency [7] | Potency [8] | Potency [9] | Potency [10] | Potency [11] | Potency [12] | Potency [13] | Potency [14] | Potency [15] | Potency [16] | Potency [17] | Potency [18] | Potency [19]

O=C(Cl)c1c(Cl)c(Cl)c(C(=O)Cl)c(Cl)c1Cl
inactive: Potency [1] | Potency [2] | Potency [3] | max response [4] 8.71% and 13.6% | Potency [5] | Potency [7] | Potency [8] | Potency [9] | Potency [10] | Potency [11] | Potency [12] | Potency [13] | Potency [14] | Potency [15] | Potency [16] | Potency [17] | Potency [18] | Potency [19]

O=c1c(-c2ccc(O)cc2)coc2cc(O)ccc12
inactive: Potency [1] | Potency [2] | Potency [3] | Potency [5] | Potency [6] | Potency [7] | Potency [8] | Potency [9] | Potency [10] | Potency [11] | Potency [12] | Potency [13] | Potency [14] | Potency [15] | Potency [17] | Potency [18] | Potency [19]

CCc1ccc(O)cc1
inactive: Potency [1] | Potency [2] | Potency [3] | max response [4] 3.14% and 3.17% | Potency [5] | Potency [7] | Potency [8] | Potency [9] | Potency [10] | Potency [11] | Potency [13] | Potency [14] | Potency [15] | Potency [16] | Potency [17] | Potency [18]

c1ccc2ccccc2c1
inactive: Potency [1] | Potency [2] | Potency [3] | max response [4] 0.777% and 7.95% | Potency [5] | Potency [6] | Potency [7] | Potency [8] | Potency [9] | Potency [10] | Potency [11] | Potency [13] | Potency [14] | Potency [15] | Potency [16] | Potency [17] | Potency [18] | Potency [19]

COC(=O)c1ccccc1O
inactive: Potency [1] | Potency [2] | Potency [3] | max response [4] -1.26% and 16.9% | Potency [5] | Potency [6] | Potency [7] | Potency [8] | Potency [9] | Potency [10] | Potency [12] | Potency [13] | Potency [14] | Potency [15] | Potency [16] | Potency [17] | Potency [18] | Potency [19]

CCc1ccccc1O
inactive: Potency [1] | Potency [2] | Potency [3] | max response [4] -2.02% | Potency [5] | Potency [7] | Potency [8] | Potency [9] | Potency [10] | Potency [11] | Potency [13] | Potency [14] | Potency [15] | Potency [16] | Potency [17] | Potency [18] | Potency [19]

NCc1cccc(CN)c1
inactive: Potency [1] | Potency [2] | Potency [3] | max response [4] -20.2% and 8.99% | Potency [6] | Potency [7] | Potency [8] | Potency [10] | Potency [12] | Potency [13] | Potency [14] | Potency [15] | Potency [16] | Potency [17] | Potency [18] | Potency [19]

CCCCCC/C=C/CCCCCCCC(=O)O
inactive: Potency [1] | Potency [2] | Potency [3] | max response [4] 2.68% and -1.87% | Potency [5] | Potency [6] | Potency [7] | Potency [8] | Potency [9] | Potency [10] | Potency [12] | Potency [13] | Potency [14] | Potency [15] | Potency [16] | Potency [17] | Potency [18]

CCCCCCCCCCCCOCC1CO1 (configuration not stated)
inactive: Potency [1] | Potency [2] | Potency [3] | max response [4] -10.9% and -25.4% | Potency [5] | Potency [6] | Potency [7] | Potency [8] | Potency [9] | Potency [10] | Potency [11] | Potency [12] | Potency [13] | Potency [14] | Potency [15] | Potency [16] | Potency [17] | Potency [18] | Potency [19]

O=[N+]([O-])C(CO)(CO)CO
inactive: Potency [1] | Potency [2] | Potency [3] | max response [4] 10.8% | Potency [5] | Potency [6] | Potency [7] | Potency [8] | Potency [9] | Potency [10] | Potency [12] | Potency [13] | Potency [14] | Potency [15] | Potency [16] | Potency [17] | Potency [18]
